# Measured values taken from PubChem BioAssay (NCATS).
# Results filed as inconclusive are left out. Calls of active or inactive are those of the source. Unless noted, the call rests on the fitted dose curve; in most records, active means well fitted curve in the direction sought with a large enough effect; inconclusive means small, poorly fitted or top-dose-only effect, or another doubt; inactive means no such curve, though single readings can be large; an effect the other way counts as inactive or inconclusive.
# Tests used:
# [1] = qHTS to identify inhibitors of the type 1 interferon - major histocompatibility complex class I in skeletal muscle: primary screen against the NCATS LOPAC collection (AID 1347405); conditions: iHSKM muscle cells, IFN-b-induced MHC-I HiBiT luminescence, 24 h; series mostly up to 45.9 µM
# Summary of the method: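 Luminescence from HiBiT fused to endogenous HLA-B in CRISPR-engineered human myoblasts served as the read-out. Cells received 4.0 ng/ml IFN-beta plus compound (seven concentrations, 1:4.3 steps, highest 46 uM final) for 24 hrs before lytic detection.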
# [2] = qHTS to identify inhibitors of the type 1 interferon - major histocompatibility complex class I in skeletal muscle: primary screen against the NCATS Pharmaceutical Collection (AID 1347407); conditions: human skeletal muscle cells, IFN-b-induced MHC-I HiBiT luminescence, 24 h; series mostly up to 45.9 µM
# Summary of the method: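 Compounds […] were added to CRISPR-engineered HLA-B-HiBiT C25cl48 human myoblasts with 4.0 ng/ml IFN-beta. After 24 hrs at 37 C, cells were lysed and HiBiT luminescence measured.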
# [3] = qHTS for inhibitors of Rabies Virus screened against the NCATS CANVASS Library (AID 1347402; calls by dose curve); conditions: Rabies virus infection cell assay; series mostly up to 45.9 µM
# [4] = molecular target: Nuclear receptor subfamily 1 group I member 3 (Homo sapiens) (UniProt Q14994); assay: qHTS for Constitutive Androstane Receptor (CAR) Agonist screened against the NCATS CANVASS Library (AID 1347373); conditions: HepG2-hCAR-CYP2B6 luciferase reporter, ONE-Glo luminescence; series mostly up to 91.4 µM
# Nuclear receptor subfamily 1 group I member 3 (Homo sapiens), sequence (Q14994 whole entry, looked up): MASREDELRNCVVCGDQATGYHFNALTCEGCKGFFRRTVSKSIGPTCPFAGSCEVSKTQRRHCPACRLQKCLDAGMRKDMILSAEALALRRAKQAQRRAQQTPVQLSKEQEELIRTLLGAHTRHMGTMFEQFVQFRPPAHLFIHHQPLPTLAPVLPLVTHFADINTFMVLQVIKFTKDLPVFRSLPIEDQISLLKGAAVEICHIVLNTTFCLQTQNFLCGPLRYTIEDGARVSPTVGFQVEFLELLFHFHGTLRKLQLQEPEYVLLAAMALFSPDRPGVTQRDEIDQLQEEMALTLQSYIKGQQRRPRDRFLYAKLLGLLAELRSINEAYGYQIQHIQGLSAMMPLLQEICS
# Summary of the method: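 HepG2-hCAR-CYP2B6 cells, 2500/well, attached 4hr; cpd + PK11195 1.5uM final; 24hr 37C 5% CO2. CellTiter-Fluor viability read, then ONE-Glo luminescence for CAR activation.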
# [5] = 10-beta competent E. coli microbial cell viability qHTS against the NCATS CANVASS Library (AID 1347376); conditions: E. coli 10-beta viability, BacTiter-Glo ATP luminescence, overnight; series mostly up to 91.4 µM
# Summary of the method: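 E. coli 10-beta, 0.2 OD; cpds 11-pt; o/n 37C, 5% CO2; BacTiter-Glo 20 min RT; luminescence (ATP) = viable cells. Daunomycin ctrl.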
# [6] = DH5-alpha competent E. coli microbial cell viability qHTS against the NCATS CANVASS Library (AID 1347377); conditions: BacTiter-Glo ATP luminescence, overnight; series mostly up to 91.4 µM
# Summary of the method: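 qHTS, 11-pt; E. coli DH5-alpha, 0.2 OD; o/n 37C/5% CO2; BacTiter-Glo, 20 min RT; luminescence.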
# [7] = qHTS for H2AX Agonists against the NCATS CANVASS Library (AID 1347378); conditions: CHO-K1 H2AX phosphorylation, HTRF TR-FRET, 3 h; series mostly up to 153 µM
# Summary of the method: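 Phospho-H2AX (S139) in CHO-K1 lysates measured by HTRF, reported as 665/615 nm emission ratio after 24 hr antibody incubation at room temperature. Cells were first treated with a compound series for 3 hr at 37C (0.76% DMSO final).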
# [8] = qHTS for Inflammasome Signaling Inhibitors: IL-1-beta AlphaLISA screen against the NCATS CANVASS Library (AID 1347379); conditions: THP-1 LPS/ATP, IL-1B AlphaLISA secretion, 16 h; at 114 µM (top of the series)
# Summary of the method: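 THP-1 cells pretreated 1 hr with compound (up to 57.5 uM final), then stimulated with LPS (250 ng/mL final) and ATP (1.25 mM final). Secreted IL-1B measured by AlphaLISA after 16 hr; glyburide as positive control.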
# [9] = qHTS for Antimalaria activity screened against the NCATS CANVASS Library (AID 1347380); conditions: P. falciparum Dd2 growth, SYBR Green fluorescence, 72 h; series mostly up to 57 µM
# Summary of the method: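 Dd2 strain, infected erythrocytes 2.5% Hct final / 0.3% parasitemia. 11-pt qHTS titration, 72 h, 37C, 5% O2, 5% CO2. Lysis buffer + SYBR Green, 18 h, fluorescence 485/535 nm.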
# [10] = Inflammasome Signaling qHTS Counterscreen: IL-1-beta AlphaLISA counterscreen against the NCATS CANVASS Library (AID 1347381); conditions: Purified IL-1beta AlphaLISA signal interference counterscreen; series mostly up to 114 µM
# Summary of the method: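 Cell-free interference check: compounds added to medium spiked with 4 pg purified IL-1β. Anti-IL-1β acceptor beads (6 ug/mL) with 0.6 nM biotinylated antibody added for 1 h at RT, then streptavidin donor beads (24 ug/mL) for 30 min in the dark. AlphaLISA read at 680/615 nm.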
# [11] = Cytotoxicity qHTS for assessment of Hepg2 cells membrane integrity screened against the NCATS CANVASS Library (AID 1347387); conditions: HepG2 LDH release (CytoTox-ONE) fluorescence, 5 h; series mostly up to 91.4 µM
# Summary of the method: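 qHTS, 11-pt conc. series, 0.59 nM - 46 uM final; HepG2 2000 cells/well, overnight attachment; 5 hr compound exposure 37C/5% CO2; CytoTox-ONE, 10 min RT; fluorescence ex560/em590 = LDH from damaged membranes.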
# [12] = qHTS for Activators of p53 Stress Response Pathway screened against the NCATS CANVASS Library (AID 1347388); conditions: p53RE-bla HCT-116, beta-lactamase reporter, 16 h; series mostly up to 91.4 µM
# Summary of the method: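 p53RE-bla HCT-116 cells (4000/well) were pre-incubated for 5 h, then treated with compound (11 points) for 16 h at 37C. After 2 h with CCF4, the 460/530 nm ratio gave reporter activation; CellTiter-Glo measured viability.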
# [13] = qHTS assay for small molecule disruptors of mitochondrial membrane potential screened against the NCATS CANVASS Library (AID 1347389); conditions: HepG2 mitochondrial membrane potential, m-MPI red/green ratio, 1.5 h; series mostly up to 91.4 µM
# Summary of the method: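 HepG2, 2,000 cells/well, attached overnight; compound 1 hr, 37C, 5% CO2; Mito-MPS dye 30 min, 37C; fluorescence 535 nm (monomer) and 590 nm (aggregate); decreased 590/535 ratio = depolarization.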
# [14] = Secretion counterscreen for inhibitors of the SERCaMP assay screened against the NCATS CANVASS Library (AID 1347390); conditions: SH-SY5Y constitutive GLuc secretion, luminescence, 20 h; series mostly up to 152 µM
# Summary of the method: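 Counterscreen for secretory-pathway interference: after 4 h attachment, SH-SY5Y-GLuc cells were exposed 20 hours to compounds (final 0.001 - 77 uM), then coelenterazine added and GLuc luminescence recorded; Brefeldin A served as control.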
# [15] = qHTS for activators of Nrf2/ARE signaling pathway screened against the NCATS CANVASS Library (AID 1347391); conditions: ARE-bla HepG2, beta-lactamase reporter, 16 h; series mostly up to 91.4 µM
# Summary of the method: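 Plate ARE-bla HepG2 cells at 2000/well and let them settle 5 h. Pin-transfer compounds in DMSO, incubate 16 h at 37C. Load CCF4 for 2 h at room temperature and read blue/green fluorescence.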
# [16] = qHTS for activators of dead-cell proteases activity screened against the NCATS CANVASS Library (AID 1347392); conditions: HepG2 cytotoxicity, dead-cell protease luminescence, 5 h; series mostly up to 91.4 µM
# Summary of the method: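 HepG2 cells, 2000/well, attached 18 h at 37C, then exposed to compounds (11-point qHTS) for 5 h. Dead-cell protease release read as luminescence from cell-impermeant AAF-aminoluciferin substrate after 15 min at room temperature.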
# [17] = Vero-766 cells viability qHTS against the NCATS CANVASS Library: Counterscreen for Zika virus inhibition assay (AID 1347394); conditions: Vero 766 viability, CellTiter-Glo luminescence, 72 h; series mostly up to 91.4 µM
# Summary of the method: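 CellTiter Glo luminescence measured cytotoxicity after 72 h at 37C in uninfected Vero 766 cells, plated at 1000 cells/well. Compounds were applied in an 11-point series. Wells without cells defined 100% inhibition.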
# [18] = qHTS for inhibitors of Wild type Zika virus screened against the NCATS CANVASS Library (AID 1347396); conditions: Vero cells, Zika virus CPE, CellTiter-Glo, 72 h; series mostly up to 91 µM
# Summary of the method: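 Using ATP-based luminescence (CellTiter Glo), this screen scores rescue of Vero 766 cells from wild-type Zika killing at 72 h post-infection. Compounds are tested in a concentration series.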
# [19] = Viability qHTS for inhibitors of the SERCaMP assay screened against the NCATS CANVASS Library (AID 1347400); conditions: SH-SY5Y SERCaMP cells viability, CellTiter-Glo, 48 h; series mostly up to 183 µM
# Summary of the method: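 SH-SY5Y SERCaMP MJH297 cells, 1000/well; 4 h settle, 37C/5% CO2; pin-transferred cpds; 48 h; CellTiter-Glo lum. Pos ctrl bortezomib 0.0001 - 4.6 uM.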
# [20] = Redox Reaction Profiling qHTS: Assay Interference Panel against the NCATS CANVASS Library (AID 1347401); conditions: resazurin-DTT redox cycling, fluorescence, 15 min; series mostly up to 113 µM
# Summary of the method: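 Compounds in 11-point series incubated with 5 uM resazurin and 200 uM DTT in 50 mM HEPES pH 7.3, 50 mM NaCl. Resorufin fluorescence (Ex 525/Em 598) read before and after 15 min in the dark.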
structure (smiles),measurement,setting,value
COc1ccc2c(c1OC)C(=O)O[C@H]2[C@@H]1c2cc3c(cc2CCN1C)OCO3,outcome,[1],inactive
same,Potency,[2],inactive
CC(NC(C)(C)C)C(=O)c1cccc(Cl)c1 (stereo not drawn),outcome,[1],inactive
same,Potency,[2],inactive
CCC(C)(C)c1ccc(O)cc1,Potency,[2],inactive
CN1CCC(O)(c2ccc(F)cc2)C(C(=O)c2ccc(F)cc2)C1 (stereo not drawn),Potency,[2],inactive
COC(=O)[C@@H]1[C@H]2C[C@H]3c4[nH]c5ccccc5c4CCN3C[C@@H]2CC[C@@H]1O,outcome,[3],inactive
C#CC(O)(C=CCl)CC (stereo not drawn),Potency,[2],inactive
CC(C)(C)NCC(O)c1ccccc1Cl (stereo not drawn),outcome,[1],inactive
same,Potency,[2],inactive
C[C@@H]1O[C@@H](OC[C@H]2O[C@@H](Oc3c(-c4ccc(O)c(O)c4)oc4cc(O)cc(O)c4c3=O)[C@H](O)[C@@H](O)[C@@H]2O)[C@H](O)[C@H](O)[C@H]1O,outcome,[3],inactive
CCC1(c2ccccc2)C(=O)N(COC)C(=O)N(COC)C1=O,Potency,[2],inactive
CN1C(=O)CCS(=O)(=O)C1c1ccc(Cl)cc1 (stereo not drawn),outcome,[1],inactive
same,Potency,[2],inactive
O=C(O)c1ccc(=O)[nH]c1,Potency,[2],inactive
CCN[C@H](C)Cc1cccc(C(F)(F)F)c1,Potency,[2],inactive
CCCCCCC(=O)CCCCCC/C=C/C[C@@H](O)[C@H](O)[C@@](N)(CO)C(=O)O,Potency,[2],inactive
CCC1(c2ccc(N)cc2)CCC(=O)NC1=O (stereo not drawn),outcome,[1],inactive
same,Potency,[2],inactive
Cc1ncsc1CCCl,outcome,[1],inactive
same,Potency,[2],inactive
CC(C)N(CCC(C(N)=O)(c1ccccc1)c1ccccn1)C(C)C (stereo not drawn),outcome,[1],inactive
same,Potency,[2],inactive
CC(C)c1cccc(C(C)C)c1O,outcome,[1],inactive
same,Potency,[2],inactive
CCN[C@@H](C)Cc1cccc(C(F)(F)F)c1,Potency,[2],inactive
O=C(Nc1ccc(Br)cc1)c1cc(Br)cc(Br)c1O,Potency,[2],inactive
CC(C)=CC1C(C(=O)OCN2C(=O)C3=C(CCCC3)C2=O)C1(C)C (stereo not drawn),Potency,[2],inactive
O=C(CCCN1CCC2(CC1)C(=O)NCN2c1ccccc1)c1ccc(F)cc1,outcome,[1],inactive
same,Potency,[2],inactive
C=C(C)[C@H]1CN[C@H](C(=O)O)[C@H]1CC(=O)O,outcome,[1],inactive
same,Potency,[2],inactive
NNc1ccccc1,Potency,[2],inactive
CN1CCC[C@@H]1c1cccnc1,outcome,[3],inactive
O=C(O)c1cc(O)c(O)c(O)c1,outcome,[3],inactive
COc1ccc2c3c1O[C@H]1[C@H](O)CC[C@H]4[C@@H](C2)N(C)CC[C@@]341,Potency,[2],inactive
CCCCCN(C)CCC(O)(P(=O)(O)O)P(=O)(O)O,outcome,[1],inactive
COc1ccc2[nH]cc(CCNC(C)=O)c2c1,outcome,[3],inactive
NCCc1ccc(O)cc1,outcome,[4],inactive
same,outcome,[5],inactive
same,outcome,[6],inactive
same,outcome,[7],inactive
same,outcome,[8],inactive
same,outcome,[9],inactive
same,outcome,[10],inactive
same,outcome,[11],inactive
same,outcome,[12],inactive
same,outcome,[13],inactive
same,outcome,[14],inactive
same,outcome,[15],inactive
same,outcome,[16],inactive
same,outcome,[17],inactive
same,outcome,[18],inactive
same,outcome,[19],inactive
same,outcome,[20],inactive
same,outcome,[1],inactive
same,Potency,[2],inactive
O=c1[nH]oc2c1CCNC2,outcome,[1],inactive
same,Potency,[2],inactive
C[C@H](N)C(=O)c1ccccc1,Potency,[2],inactive
C[C@]12Cc3cn[nH]c3C[C@@H]1CC[C@@H]1[C@@H]2CC[C@@]2(C)[C@H]1CC[C@]2(C)O,Potency,[2],inactive
CC1(C)C(C=C(Cl)Cl)C1C(=O)OC(C#N)c1cccc(Oc2ccccc2)c1 (stereo not drawn),Potency,[2],inactive
CCN(CCO)CCn1c(Cc2ccccc2)nc2c1c(=O)n(C)c(=O)n2C,Potency,[2],inactive
CCOC(=O)CC(SP(=S)(OC)OC)C(=O)OCC (stereo not drawn),Potency,[2],inactive
O=P1(N(CCCl)CCCl)NCCCO1 (stereo not drawn),outcome,[1],inactive
same,Potency,[2],inactive
CC(Cc1ccccc1)NCCn1cnc2c1c(=O)n(C)c(=O)n2C (stereo not drawn),Potency,[2],inactive
COC1CC(=C(c2cccs2)c2cccs2)C[N+](C)(C)C1 (stereo not drawn),Potency,[2],inactive
